An excerpt weighted towards active compounds, which were near 11% of everything screened.
ALDH1A1 block – blocks purified human ALDH1A1 activity | P00352 | Purified ALDH1A1, NADH fluorescence, propionaldehyde substrate | Potency, µM (highest dose often 75.3 µM), for inactives: at the highest dose activity, negative = inhibition, hits mostly inhibitors | 220,000 tested, 7.3% active | AID 1030;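 also: potency is read from the fitted curve at half-maximal effect; plate controls were no enzyme wells and a reference inhibitor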
IMPase Li inh – cell-permeable IMPase inhibitors with lithium potentiation; CHO-M1 cells, IP1 TR-FRET (IP-One), carbachol + lithium; 210,000 tested, 0.35% active; Potency, µM (highest dose often 59.4 µM), for the others: at the highest dose activity, negative = IMPase inhibition, hits mostly inhibitors; AID 1457; active = well fitted inhibition curve with a large enough effect; inconclusive = small, poorly fitted or top-dose-only effect; inactive = no such curve, though single readings can be large or run the other way;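 also: IP1 builds up when IMPase is blocked and the TR-FRET signal falls; potency is read from the fitted curve at half-maximal effect; plate controls were basal vehicle for no effect and high inhibitor control for full effect; nearly all actives have a fitted effect of over 50% in size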
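Steps: plate 2000 CHO-M1 cells per well and culture 16–30 h; add compound and lithium; incubate 30 min, 37C; add d2-IP1 tracer and Eu cryptate anti-IP1 antibody in lysis buffer; read after 10 min at room temperature.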
HPGD block – inhibitors of human 15-hydroxyprostaglandin dehydrogenase (HPGD). AID 894. 150,000 tested, 4.3% active. purified HPGD, NADH fluorescence kinetic, PGE2 substrate. Potency, µM, without a hit: top-dose activity change, negative = inhibition, hits mostly inhibitors. P15428; also: potency is read from the fitted curve at half-maximal effect
Target sequence (P15428 whole entry, looked up): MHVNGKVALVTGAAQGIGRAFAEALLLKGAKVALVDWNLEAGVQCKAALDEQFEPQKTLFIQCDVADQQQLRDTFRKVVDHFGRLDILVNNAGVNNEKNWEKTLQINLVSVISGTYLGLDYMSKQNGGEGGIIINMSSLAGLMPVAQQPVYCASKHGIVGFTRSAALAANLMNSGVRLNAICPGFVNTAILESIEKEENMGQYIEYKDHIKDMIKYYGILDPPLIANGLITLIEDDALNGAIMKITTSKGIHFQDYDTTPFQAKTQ
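NADH formation kinetics: reaction with 30 uM PGE2 and 1 mM NAD+ (final), 20 nM enzyme, Tris-HCl pH 8 with Tween 20, after 15 min compound preincubation at room temperature. Fluorescence change, last versus first of five reads.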
IMPase inh – membrane-permeable compound that blocks inositol monophosphatase; inhibition (IP1 accumulation), % at 46.1 µM; AID 901; 120,000 tested, under 10 active; CHO-M1 cells, IP1 accumulation, HTRF TR-FRET ratio; P97697; active = well fitted curve in the direction sought with a large enough effect in the signal ratio, not every such curve was filed as active; inconclusive = small, poorly fitted or top-dose-only effect, or a change in a side signal; inactive = no such curve, though single readings can be large or run the other way; the % refers to the signal ratio;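 also: cells stimulated with carbachol in lithium chloride buffer; plate controls were DMSO basal wells for no effect and reference inhibitor wells for full effect; higher means more IMPase inhibition seen as more IP1 and lower FRET ratio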
Target sequence (P97697 whole entry, looked up): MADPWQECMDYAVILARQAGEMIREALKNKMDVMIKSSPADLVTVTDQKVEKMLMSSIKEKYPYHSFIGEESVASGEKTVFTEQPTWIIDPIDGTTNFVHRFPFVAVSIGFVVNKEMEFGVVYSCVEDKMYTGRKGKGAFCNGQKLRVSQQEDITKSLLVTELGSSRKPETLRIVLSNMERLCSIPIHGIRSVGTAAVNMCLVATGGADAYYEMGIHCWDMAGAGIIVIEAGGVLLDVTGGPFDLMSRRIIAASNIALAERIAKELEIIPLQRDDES
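The IP-One HTRF competitive assay in carbachol-stimulated CHO-M1 cells quantifies cellular IP1. Compounds spanned up to 46 uM final, and activity is expressed as AC50 from concentration-response fits of the ratio and donor data.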
PNC assembly inh – perinucleolar compartment assembly inhibition; 140,000 tested, 3.1% active; PC3M PTB-GFP, PNC prevalence imaging, 16 h; hits give low values; activity change (PNC), negative = inhibition, % at 10 µM;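 active = readout at or below -70, meaning at least 70% loss of cells showing the perinucleolar compartment, a nuclear body marking cancer cells; inconclusive = readout between -30 and a set limit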;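 also: plate controls were DMSO wells for no effect and camptothecin positive control wells for full effect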
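Compounds are pinned in duplicate onto adhered PC3M cells stably expressing GFP-tagged PTB and incubated 16 h at 37 C. Cells are then fixed, nuclei stained with Hoechst, and PNC-positive cells counted.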
Starred values were filed as active, the others as inactive; ? = inconclusive; · = no result shown; [ ] = dose if it differs, or a comment. Unless noted, calls follow the shape of the dose curve; as a rule, active = well fitted inhibition curve with a large enough effect (not every such curve was filed as active); inconclusive = small, poorly fitted or top-dose-only effect, or another doubt; inactive = no such curve, though single readings can be large or run the other way. Unless noted, % is scaled to controls: 0 for no effect and ±100 for the full control effect.

SMILES	ALDH1A1 block	IMPase Li inh	HPGD block	IMPase inh	PNC assembly inh
COc1ccc(-c2ccc(C(c3c(C)[nH][nH]c3=O)c3c(C)[nH][nH]c3=O)o2)c([N+](=O)[O-])c1	10µM*	7%	·	·	·
O=C(/C=C/c1ccc(F)cc1)NCCC1=CCCCC1	-12%	-4%[38.3 µM]	-20%	1	106
CS(=O)(=O)N(CC(=O)Nc1ccc(F)c(F)c1)c1cccc([N+](=O)[O-])c1	20%	-7%	-4%	-8	?
COc1cccc(CN2C(=O)CCC2(C)C(=O)NC2CCCC2)c1 (stereo not given)	1%	44%[38.3 µM]	-5%	8	48
CCc1ccc2[nH]c(=O)c(CN(Cc3ccco3)S(=O)(=O)c3ccc4c(c3)OCCO4)cc2c1	?	11µM*	?	-1	29
CC(=O)NC1=NC(=O)/C(=C/c2cn(C(C)=O)nc2-c2ccccc2)S1	10µM*	-1%	·	·	·
COC(=O)C(C)Sc1nc2c(c(=O)[nH]c(=O)n2C)n1CCC(C)C (stereo not given)	?	-2%	-15%	-3	0
O=C(Cc1cccs1)N1CCN(c2cccc(Cl)c2)CC1	6%	-1%	·	·	·
Cc1ccc(-c2nn(-c3ccccc3)c3[nH]c(=O)c(CNCc4ccccc4)cc23)cc1	?	-3%	-23%	-1	87
CCOc1ccccc1NC=C1C(=O)OC2(CCCCC2)OC1=O	0.71µM*	26%[38.3 µM]	-4%	13	54
Cc1cc(-n2c(C)cc(C(=O)CSc3nnnn3-c3ccc(Cl)cc3)c2C)no1	8%	11%	-16%	9	-100*
Cn1cc(C(=O)N/N=C/C(Br)=C\c2ccccc2)ccc1=O	?	5%[38.3 µM]	-22%	13	19
Cc1cc(C)cc(OCCOCCn2c(-c3ccc(Cl)cc3)nc3ccccc3c2=O)c1	·	·	·	2	·
C=CCNc1nnc(SC2CC(=O)N(c3ccc(OCCC)cc3)C2=O)s1 (stereo not given)	0.56µM*	24%[38.3 µM]	14µM*	7	38
CCCCOCC1CN(c2ccccc2)C(=O)CS1 (stereo not given)	13µM*	17%[38.3 µM]	-5%	3	5
CCC(Sc1nc(-c2ccccc2)c(C#N)c(=O)[nH]1)C(=O)Nc1cc(C)on1 (stereo not given)	6%	11µM*	-8%	?	?
CN(C)c1nc(N)nc(CSc2ncc(Cl)cc2Cl)n1	-9%	25%[38.3 µM]	8.9µM*	-10	?
CCCCOc1ccc(C(=O)N2CCCC2C(=O)O)cc1 (stereo not given)	-1%	2%	-18%	?	-100*
COc1ccc2c(c1)c(=O)oc1cc(O)ccc12	-4%	-10%	·	·	·
COc1ccc(-n2[nH]c(C)cc2=O)cc1	3.2µM*	-5%[38.3 µM]	-1%	?	?
CCCOc1ccc(C(=O)Nc2cc(-c3nc4ccccc4[nH]3)ccc2C)cc1	·	·	·	0	·
COc1ccc(S(=O)(=O)NCCSc2ccc(C)cc2)cc1OC	5µM*	-9%[38.3 µM]	-23%	2	6
COc1cc(C(=O)NCCC(=O)NC(C)C)cc(OC)c1OC	-4%	-3%	·	·	·
O=[N+]([O-])c1cc(/C=N/O)ccc1N1CCCC1	11µM*	-3%	·	·	·
Cc1cccc(NC2SC(=O)N(c3ccccc3)C2=O)c1 (stereo not given)	1.3µM*	39%[38.3 µM]	-5%	12	11
SMILES	ALDH1A1 block	IMPase Li inh	HPGD block	IMPase inh	PNC assembly inh
Cc1ccc(-c2nnn(CC(=O)N(c3ccccc3)C(C(=O)NCC3CCCO3)c3cccs3)n2)o1 (stereo not given)	-1%	-5%	·	·	·
COCCNc1nc2nonc2nc1N(C)Cc1cccc2cnccc12	5µM*	1%	·	·	·
Cc1ccc(NC(=S)Nc2ccc3cn[nH]c3c2)c(C)c1	?	2%	·	·	·
CCOCCCNC(=O)c1ccc2c(c1)OCO2	14%	19%[38.3 µM]	14µM*	4	-5
Cn1c(-c2ccc3c(c2)OCO3)cnc1NCc1cccc(O)c1	13µM*	17%	·	·	·
O=C(O)CCCCNCc1ccccc1	2%	28%[38.3 µM]	-10%	-5	-13
CCOC(=O)CSc1nnc(SCCN2C(=O)c3ccccc3C2=O)s1	28µM*	21%[38.3 µM]	-9%	6	7
COc1ccc(OCC(O)Cn2c(Nc3ccccc3)nc3c2c(=O)n(C)c(=O)n3C)cc1 (stereo not given)	2%	-6%[38.3 µM]	-23%	6	-83*
CSCC[C@H](NC(=O)OC(C)(C)C)c1nnc(SCC(=O)Nc2ccc(C)cc2C)o1	3%	-5%[38.3 µM]	-13%	-8	-17
COc1ccc(NC(=O)[C@@H]2[C@@H]3C(=O)N(C4CCCCC4)C(=O)[C@@H]3C3c4ccccc4C=CN32)cc1 (stereo not given in full)	0.5µM*	28%[38.3 µM]	-28%	4	34
CC1(C(=O)N(c2ccccc2)C(C(=O)NC2CCCC2)c2ccccn2)CC(=O)N=C2C=CC=CN21 (stereo not given)	?	-12%[38.3 µM]	?	-4	17
COCCOc1cnn(-c2cc(Oc3ccc(C)cc3)ncn2)c(=O)c1Cl	?	14%[38.3 µM]	-2%	5	5
CCCCCCCCCS(=O)(=O)N/N=C/c1cccc([N+](=O)[O-])c1	0.32µM*	45%[38.3 µM]	20µM*	1	?
Clc1ccccc1-c1nnc(-c2ccccc2CNc2ccc(Br)cc2)o1	·	·	·	5	·
Cc1ccc(S(=O)(=O)NC(CC(=O)N2CCOCC2)c2ccco2)cc1 (stereo not given)	13µM*	?	-10%	-8[1.84 µM]	-91*
COc1ccc(-c2n[nH]c(=S)n2/N=C/C=C\c2ccccc2OC)cc1	?	0%	0.89µM*	-1	-5
Cc1nnc(SCC(=O)NCc2cccs2)n1-c1ccccc1	-4%	-18%[38.3 µM]	2%	-13	-21
CN1C(=O)CC(Sc2ncccc2C(=O)O)C1=O (stereo not given)	-5%	-7%[38.3 µM]	-1%	-5	-6
CCN(CC)S(=O)(=O)c1ccc(C(=O)N2CCCCC2)cc1	-15%	51%[38.3 µM]	4µM*	-2	26
Fc1ccccc1/C=C1\CCCC2=C1NC(=S)NC2c1ccccc1F (stereo not given)	0.79µM*	20%	·	·	·
CN(Cc1ccccc1)Cc1nc2c([nH]1)c(=O)n(C)c(=O)n2C	-1%	6%	-6%	1	-100*
Cn1ncc2c(Nc3cccc(C(=O)O)c3)ncnc21	13µM*	6%[38.3 µM]	-18%	3	67
NC(=S)NCCCC(N)C(=O)O (stereo not given)	2.5µM*	17%	-25%	·	·
